In PubChem BioAssay AID1159580 (chemical genetic matrix, 2015):
Where “and” joins values, the source holds several entries; their conditions need not be identical. Identical values can stand only once. In all, about 5,500 compounds went through this assay and about 2,000 (36%) were called active. Not shown: some 18% with an inconclusive outcome. No stated cut-off is given here; in the data, active means normalized growth mostly below about 0.91 (no sharp cut-off); inconclusive means no clear call, values can overlap the other calls; inactive means mostly above about 0.92. The list shows a part of the results.

Assay: chemical genetic growth profiling, strain panel (AID 1159580);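 further: tested at 20 µM; growth read once vehicle control cultures reached saturation at 30 °C; 1 = growth at the plate median or of vehicle wells; lower values mean less growth of the strain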
Details: S. cerevisiae deletion strains, growth OD

Measured: normalized growth

CC(C)CCCC(C)[C@H]1CCC2C3CC=C4C[C@@H](O)CC[C@]4(C)C3CC[C@@]21C (some centres undefined)
inactive: locus YAL021C, strain ccr4, hits give low values 0.974 | locus YAL026C, strain drs2, hits give low values 0.96 | locus YAL030W, strain snc1, hits give low values 0.979 | locus YBL061C, strain skt5, hits give low values 0.99 | locus YBR009C, strain hhf1, hits give low values 0.986 | locus YBR021W, strain FUR4, hits give low values 1.01 | locus YBR023C, strain chs3, hits give low values 0.989 | locus YBR171W, strain sec66, hits give low values 0.987 | locus YBR229C, strain ROT2, hits give low values 1.01 | locus YBR231C, strain swc5, hits give low values 0.989 | locus YBR279W, strain paf1, hits give low values 0.951 | locus YCL011C, strain gbp2, hits give low values 0.972 | locus YCL016C, strain dcc1, hits give low values 0.994 | locus YCL029C, strain bik1, hits give low values 0.979 | locus YCL061C, strain MRC1, hits give low values 0.985 | locus YCL069W, strain vba3, hits give low values 0.964 | locus YCR088W, strain abp1, hits give low values 0.992 | locus YDL005C, strain med2, hits give low values 0.976 | locus YDL035C, strain GPR1, hits give low values 1.03 | locus YDL040C, strain nat1, hits give low values 0.986 | locus YDL074C, strain BRE1, hits give low values 1.03 | locus YDL101C, strain DUN1, hits give low values 1.01 | locus YDL134C, strain PPH21, hits give low values 1.03 | locus YDL185W, strain tfp1, hits give low values 0.994 | locus YDL192W, strain arf1, hits give low values 0.992 | locus YDR001C, strain nth1, hits give low values 0.981 | locus YDR069C, strain doa4, hits give low values 0.966 | locus YDR101C, strain arx1, hits give low values 0.962 | locus YDR137W, strain rgp1, hits give low values 0.916 | locus YDR159W, strain sac3, hits give low values 0.963 | locus YDR162C, strain NBP2, hits give low values 1 | locus YDR195W, strain ref2 0.957 | locus YDR297W, strain sur2, hits give low values 0.985 | locus YDR318W, strain mcm21, hits give low values 1.01 | locus YDR334W, strain swr1, hits give low values 0.964 | locus YDR335W, strain msn5, hits give low values 0.996 | locus YDR388W, hits give low values 0.988 | locus YDR392W, strain spt3, hits give low values 0.935 | locus YDR502C, strain sam2, hits give low values 0.974 | locus YEL003W, strain gim4, hits give low values 0.982 | locus YEL037C, strain rad23, hits give low values 0.953 | locus YEL061C, strain CIN8 (second series), hits give low values 0.965 | locus YEL061C, strain CIN8, hits give low values 1.01 | locus YER015W, strain faa2, hits give low values 0.995 | locus YER016W, strain bim1, hits give low values 0.987 | locus YER110C, hits give low values 0.991 | locus YER111C, strain swi4, hits give low values 0.985 | locus YER155C, strain BEM2 (second series), hits give low values 0.984 | locus YER155C, strain BEM2, hits give low values 1.01 | locus YER167W, strain BCK2, hits give low values 1 | locus YFR010W, strain ubp6, hits give low values 0.961 | locus YGL078C, strain dbp3, hits give low values 0.996 | locus YGL086W, strain mad1, hits give low values 0.991 | locus YGL167C, strain pmr1, hits give low values 0.99 | locus YGL173C, strain kem1, hits give low values 0.984 | locus YGL227W, strain vid30, hits give low values 0.99 | locus YGL240W, strain doc1, hits give low values 0.986 | locus YGL248W, strain PDE1, hits give low values 1.03 | locus YGL253W, strain hxk2, hits give low values 0.976 | locus YGR078C, strain PAC10, hits give low values 1.01 | locus YGR135W, strain pre9, hits give low values 1 | locus YGR252W, strain gcn5, hits give low values 0.978 | locus YHR013C, strain ard1, hits give low values 0.96 | locus YHR027C, strain rpn1, hits give low values 0.997 | locus YHR030C, strain SLT2, hits give low values 1.01 and 1.02 | locus YHR079C, strain IRE1 (second series), hits give low values 0.997 | locus YHR079C, strain IRE1, hits give low values 1.01 | locus YHR094C, strain hxt1, hits give low values 0.988 | locus YHR129C, strain ARP1, hits give low values 0.999 | locus YHR142W, strain chs7, hits give low values 0.956 | locus YHR200W, strain rpn10, hits give low values 0.995 | locus YIL066C, strain RNR3, hits give low values 1.01 | locus YIL073C, strain SPO22, hits give low values 1 | locus YIL125W, strain kgd1, hits give low values 0.99 | locus YIR030C, strain dcg1, hits give low values 0.987 | locus YJL092W, strain hpr5, hits give low values 0.992 | locus YJL095W, strain BCK1 (second series), hits give low values 0.987 | locus YJL095W, strain BCK1, hits give low values 1.04 and 1.01 | locus YJL115W, strain asf1, hits give low values 0.981 | locus YJL129C, strain trk1, hits give low values 0.968 | locus YJL134W, strain LCB3, hits give low values 1.01 | locus YJL154C, strain vps35, hits give low values 0.981 | locus YJL164C, strain tpk1, hits give low values 0.985 | locus YJL166W, strain qcr8, hits give low values 0.985 | locus YJL168C, strain set2, hits give low values 1 | locus YJL187C, strain SWE1 (second series), hits give low values 1.01 | locus YJL187C, strain SWE1, hits give low values 0.974 | locus YJR043C, strain POL32, hits give low values 1.01 | locus YJR066W, strain TOR1, hits give low values 0.987
